From PubChem BioAssay
Compounds with a hit are over-represented: about 18% of the library has one in this group of screens.
GCN5L2 inh – inhibitors of human GCN5L2 histone acetyltransferase. Potency, µM (top dose mostly 58.9 µM), for inactives: at the top dose activity change, negative = inhibition, usual class: inhibitors. Q92830. GCN5L2 HAT assay, ThioGlo1 CoA-SH fluorescence. AID 504327. 0.21% of 390,000 active
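ThioGlo1-coupled HAT assay: 20nM GCN5L2, 70uM acetyl-CoA, 75uM H3(1-25) peptide, pH 7.5. Fluorescence read at 340/540nm at start and after 20 min at room temperature.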
PLK1 PBD block – blocks phosphopeptide binding to human PLK1 polo-box domain; Potency, µM, for inactives: max response, negative = inhibition, most hits filed as inhibitors; Plk1 PBD binding of FITC phosphopeptide, fluorescence polarization; 2.8% of 360,000 active; P53350; further: series mostly up to about 57 µM; nearly all actives have a fitted effect of over 65% in size
Target sequence (P53350 whole entry, looked up, the tested form may be a part): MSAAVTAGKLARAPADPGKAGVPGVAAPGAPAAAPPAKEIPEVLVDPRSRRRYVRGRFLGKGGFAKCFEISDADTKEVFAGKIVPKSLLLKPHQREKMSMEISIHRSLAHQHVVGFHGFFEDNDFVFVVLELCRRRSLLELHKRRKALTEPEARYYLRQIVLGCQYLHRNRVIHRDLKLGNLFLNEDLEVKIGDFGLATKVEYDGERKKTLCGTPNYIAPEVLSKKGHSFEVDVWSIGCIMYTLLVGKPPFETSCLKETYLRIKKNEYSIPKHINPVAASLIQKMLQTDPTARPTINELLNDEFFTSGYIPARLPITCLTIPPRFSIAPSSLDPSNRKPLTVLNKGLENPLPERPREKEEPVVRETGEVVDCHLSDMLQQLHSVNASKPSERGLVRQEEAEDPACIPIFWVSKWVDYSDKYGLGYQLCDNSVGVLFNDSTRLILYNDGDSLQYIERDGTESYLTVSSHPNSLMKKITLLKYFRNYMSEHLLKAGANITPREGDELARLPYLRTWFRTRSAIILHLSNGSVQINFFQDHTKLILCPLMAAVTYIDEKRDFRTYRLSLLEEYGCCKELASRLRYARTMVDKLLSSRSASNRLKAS
TDP1 inh – inhibitors of human tyrosyl-DNA phosphodiesterase TDP1; Q9NUW8; recombinant TDP1, AlphaScreen DNA substrate cleavage; Potency, µM (doses to about 130 µM), for the others: top-dose activity change, negative = inhibition, most hits filed as inhibitors; 0.28% of 350,000 active; AID 485290; further: nearly all actives have a fitted effect of over 40% in size
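Recombinant E. coli-expressed Tdp1 (1 nM) preincubated with compound 15 min at RT, then 5'-biotin/3'-phosphotyrosine-FITC DNA substrate (15 nM) added for 5 min. AlphaScreen beads (10 ug/ml) added, 10 min RT; tyrosine-FITC cleavage read as signal loss.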
DT40 TDP1 no CPT – qHTS for Inhibitors of human tyrosyl-DNA phosphodiesterase 1 (TDP1): qHTS in cells in absence of CPT. DT40 Tdp1-/- hTDP1 cells, no CPT, ATP luminescence, 48 h. Potency, µM (highest dose often 46.2 µM), for inactives: at the top dose activity change, negative = growth inhibition, hits mostly inhibitors. 15% of 420,000 active. AID 686978, 2013; further: nearly all actives have a fitted effect of over 55% in size
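Chicken DT40 Tdp1-/- cells complemented with human TDP1, screened without camptothecin (DMSO vehicle only), 400 cells/well. Compounds pin-transferred, cells incubated at 37 °C for at least 48 hr. Growth read as ATP-dependent luminescence (CellTiter-Glo, 30 min at RT).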
VDR inhibitor – blocks the human vitamin D receptor; 0.93% of 400,000 active; AID 504847; Potency, µM, inactives show max response, negative = inhibition, most hits filed as inhibitors; VDR-SRC2-3 peptide fluorescence polarization, 2 h; P11473
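Fluorescence polarization assay of small-molecule disruption of VDR binding to coregulator peptide SRC2-3. Compounds and controls pin-transferred, then read after 2 h incubation at ambient room temperature.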
TDP1 cell CPT – DT40-hTDP1 cell growth loss with CPT; chicken DT40 Tdp1-/-;hTDP1 cells + 20 nM CPT, ATP luminescence, 48 h; Potency, µM (top dose mostly 46.2 µM), for inactives: top-dose activity change, negative = growth inhibition, usual class: inhibitors; 12% of 420,000 active; AID 686979; further: nearly all actives have a fitted effect of over 55% in size
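Chicken DT40 Tdp1-/- cells stably complemented with human TDP1 were seeded at 400 cells/well in medium containing 20 nM camptothecin, exposed to pin-transferred compounds, and grown at 37 °C for at least 48 hr. Viability was read as ATP luminescence.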
* hit, by the source's call; u = inconclusive; x = no result given; [ ] = dose if it differs, or a comment. The call rests on the fitted dose curve; in most records, active means well fitted curve in the direction sought with a large enough effect; inconclusive means small, poorly fitted or top-dose-only effect, or another doubt; inactive means no such curve, though single readings can be large; an effect the other way counts as inactive or inconclusive. On the % scale 0 is the no-effect control and ±100 the full control effect; potency means the concentration at half of the fitted maximal effect.

SMILES	GCN5L2 inh	PLK1 PBD block	TDP1 inh	DT40 TDP1 no CPT	VDR inhibitor	TDP1 cell CPT
CCN(CC)c1ccc(NC(=O)/C=C/c2cc(Br)ccc2OC)cc1	-9.1%	-4.6%	11.4%	u	-22.2%	u
COc1ccc2cc(S(=O)(=O)NC3CC(C)(C)NC(C)(C)C3)ccc2c1	-24.5%	-8.2%	4.0%	-20.1%	-15.2%	-28.0%
COCCNC(=O)C1(C)CCCN(Cc2ccc(-n3ccnc3)cc2)C1 (stereo unspecified)	x	-1.8%	x	-0.1%	x	1.9%
CCn1c(O)c(N=NC(=O)c2ccc(CSc3nncn3C)cc2)c2ccccc21	-10.1%	-17.5%	6.7%	14.6µM*	-25.4%	u
COc1cccc(Nc2ncc3nc(-c4cc(F)cc(F)c4)c(=O)n(C4CC4)c3n2)c1	0.7%	x	x	1.6%	1.5%	11.5%
CC(=O)NCCNc1nc2cc(-c3cnn(CCC(C)C)c3)sc2c(=O)n1C	x	-13.2%	x	u	x	u
CCOc1ccc(C(=O)NC(=S)NCc2cccnc2)cc1[N+](=O)[O-]	3.3%	-0.4%	2.5%	u	4.7%	u
CC[C@H](C)C(C(=O)N1CCN(C(=O)OC(C)(C)C)CC1)n1cc(C(CC(C)C)NC(=O)OC(C)(C)C)nn1 (stereo partly specified)	-12.6%	-0.3%	3.8%	u	-21.2%	23.1µM*
CCN(CC)CCn1c(NCc2ccc3c(c2)OCO3)nc2ccccc21	-6.8%	-4.5%	2.7%	16.4µM*	-15.7%	13µM*
Cc1cc(/C=N/N2CCN(C)CC2)c(C)n1-c1ccc(Cl)cc1	-1.6%	-11.2%	8.2%	-15.0%	17.9%	u
O=c1c(C(c2ccccc2)c2c(O)sc3ccccc3c2=O)c(O)sc2ccccc12	25.1µM*	-19.6%	7.2%	5.2%	4.0%	-8.5%
CC1=C(C(=O)N2CCOCC2)CC(CC(=O)NC2CCCCC2)C(=O)N1Cc1ccccc1 (stereo unspecified)	x	-2.2%	x	-13.2%	x	-2.4%
N/C(Cc1ccc(Cl)cc1)=N\OC(=O)c1ccc2ccccc2c1	-2.7%	2.6%	2.8%	u	0.9%	u
O=C(Nc1cccc(Br)c1)c1ccc(CN2CCc3ccccc3C2)cc1	-8.8%	-10.5%	x	16.4µM*	-14.9%	u
CN(Cc1ccccc1)c1nc2c(c(=O)[nH]c(=O)n2C)n1CCOc1ccccc1	-7.7%	-9.2%	4.9%	16.4µM*	3.6%	u
COc1cc2c(cc1OC)C(COc1ccccc1OC)N(C(=O)c1ccc(S(=O)(=O)N3CCCC3)cc1)CC2 (stereo unspecified)	3.5%	x	13.0%	u	2.2%	16.4µM*
CC(=O)N1N=C(c2cccc(Cl)c2)OC1c1cccc([N+](=O)[O-])c1 (stereo unspecified)	-1.7%	-1.7%	3.5%	20.6µM*	0.1%	u
CC(=O)Oc1c(Cl)c(N2CCOCC2)c(OC(C)=O)c2ccccc12	-10.0%	-8.3%	0.0%	16.4µM*	-0.7%	20.6µM*
O=S(=O)([O-])CCC[N+]1(CC#Cc2ccccc2)CCCCC1	-0.2%	4.74µM*	2.5%	14.6µM*	u	16.4µM*
FC(F)(F)c1ccccc1NC(=S)Nc1cccc2cnccc12	3.0%	29.9µM*	5.0%	u	3.9%	u
Cc1noc(C)c1COc1ccccc1C(=O)Nc1ccc(C(N)=O)cc1	-0.1%	-4.4%	0.5%	3.1%	21.4%	23.5%
CC(C)[C@H](CO)NC(=O)[C@H]1O[C@@H](n2ccc(=O)[nH]c2=O)[C@H](O)[C@@H]1O	x	-2.8%	x	1.2%	x	-25.4%
Cc1nc2ccc(NC(=O)c3cc(S(=O)(=O)N4CCOCC4)ccc3C)cc2s1	0.0%	-7.1%	1.8%	23.1µM*	-1.2%	u
FC(F)(F)c1ccccc1NC(=S)Nn1cnnc1	-8.4%	9.47µM*	4.9%	-2.9%	u	u
CC(NC(=O)c1cccc2c1Oc1ccccc1S2)C(=O)O (stereo unspecified)	x	-27.4%	x	-14.9%	x	-11.4%
SMILES	GCN5L2 inh	PLK1 PBD block	TDP1 inh	DT40 TDP1 no CPT	VDR inhibitor	TDP1 cell CPT
O=C(CSc1ccccc1C(=O)NCc1ccccc1)NC1CCCCCCC1	2.6%	-6.9%	2.6%	u	-1.1%	u
O=C(NCc1ccccn1)c1cccc(NS(=O)(=O)c2cccc(F)c2)c1	-0.8%	-6.9%	4.3%	1.46µM*	-2.5%	1.64µM*
CC(=O)N1CCN(C(=S)NCCc2ccccc2)CC1	-3.3%	-21.8%	0.0%	-21.1%	-25.9%	-14.1%
CCCCN(Cc1ccco1)C(=O)c1cc2c(s1)-c1c(C)cccc1OC2	-11.2%	x	-11.7%	23.1µM*	-11.6%	u
CC1(C(=O)Nc2cnc3ccccc3c2)CCN1Cc1cc2ccccc2o1 (stereo unspecified)	x	3.8%	x	14.6µM*	x	13µM*
CCOC(=O)c1ccc(NC(=O)CN2CCN(C(=O)c3ccco3)CC2)cc1	-1.8%	-6.6%	6.5%	-2.8%	-4.4%	-7.1%
CCc1nnc(NC(=O)CSc2nc3c([nH]c4ccccc43)c(=O)n2-c2ccc(Cl)cc2)s1	-9.2%	x	5.5%	-23.0%	1.6%	-26.9%
Cc1ccc(S(=O)(=O)CS(=O)(=O)c2ccc(C)cc2)cc1	x	-2.0%	x	-20.4%	-18.4%	-20.1%
CC/C(=N\N=C(/CC)c1ccccc1N)c1ccccc1N	x	-11.8%	x	23.1µM*	3.3%	29.1µM*
O=C(NCCc1ccc(Cl)cc1)c1cnccn1	3.7%	-6.7%	x	14.0%	-8.1%	1.4%
CCCc1cc(=O)oc2cc(C)cc(OCC(=O)NCc3ccccn3)c12	-6.7%	-4.2%	3.5%	-17.7%	18.3%	18.4µM*
Cc1ccc(NS(=O)(=O)c2cccc(C(=O)O)c2)cc1C	x	x	2.8%	x	x	x
Cc1ccc(NS(=O)(=O)c2ccc(Cl)c(NC(=S)NC(=O)C3CCCCC3)c2)cc1Cl	-16.2%	-1.6%	4.2%	u	-9.6%	23.1µM*
